Results reported in PubChem BioAssay AID1159580 (chemical genetic matrix, 2015).
Among all 5,500 compounds or so, about 2,000 (36%) were called active. Roughly 18% stayed inconclusive and do not appear here. Cut-off read from the data, not from the text of the source: active = normalized growth mostly below about 0.91 (no sharp cut-off); inconclusive = no clear call, values can overlap the other calls; inactive = mostly above about 0.92. Some of the results follow.

Assay: chemical genetic growth profiling, strain panel (AID 1159580);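 note: tested at 20 µM; growth read once vehicle control cultures reached saturation at 30 °C; 1 = growth at the plate median or of vehicle wells; lower values mean less growth of the strain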
Conditions: S. cerevisiae deletion strains, growth OD

Measured: normalized growth

O=C(O)CCCCCCCC(O)C(O)CCCCCCO (stereo not given)
inactive: locus YHR030C, strain SLT2, hits give low values 1.02 | locus YHR079C, strain IRE1, hits give low values 1.01 | locus YJL095W, strain BCK1, hits give low values 1 | locus YJR066W, strain TOR1, hits give low values 0.935 | locus YLR113W, strain HOG1, hits give low values 0.987 | locus YNL183C, strain NPR1, hits give low values 0.954 | locus YOR231W, strain MKK1, hits give low values 0.991 | locus YPL256C, strain CLN2, hits give low values 1.01

Cn1cnc2c(NCc3ccccc3)nc(NCCO)nc21
inactive: locus YAL013W, strain DEP1, hits give low values 0.989 | locus YAL040C, strain CLN3, hits give low values 1.08 | locus YCL061C, strain MRC1 (second series), hits give low values 0.99 | locus YDR150W, strain NUM1, hits give low values 0.998 | locus YDR363W, strain ESC2, hits give low values 1.01 | locus YER002W, strain NOP16, hits give low values 1.05 | locus YGR078C, strain PAC10, hits give low values 0.988 | locus YGR229C, strain SMI1, hits give low values 0.991 | locus YJR075W, strain HOC1, hits give low values 0.981 | locus YMR263W, strain SAP30, hits give low values 0.984 | locus YMR307W, strain GAS1, hits give low values 1 | locus YNL175C, strain NOP13, hits give low values 1 | locus YNL197C, strain WHI3, hits give low values 0.982 | locus YNL224C, strain SQS1, hits give low values 1 | locus YNL322C, strain KRE1, hits give low values 0.992 | locus YOR083W, strain WHI5 (second series), hits give low values 0.988 | locus YPL055C, strain LGE1, hits give low values 1
